High-throughput results from PubChem BioAssay.
LMNA splice mod – qHTS Assay for Modulators of Lamin A Splicing; HeLa LMNA splicing GFP/RFP minigene ratio, 48 h; Potency, µM (doses to about 46.1 µM), without a hit: at the top dose ratio change, negative = inhibition, actives largely listed as inhibitors; actives 0.01% (n = 200,000); active means well fitted inhibition curve with a large enough effect in the signal ratio, with a control signal flat, not every such curve was filed as active; inconclusive means small, poorly fitted or top-dose-only effect, or effect the other way, or a change in a side signal; the % refers to the signal ratio; further: potency means the concentration at half of the fitted maximal effect
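Read-out is the ratio of GFP to DsRed2 object intensity, acquired by 488 nm laser-scanning cytometry on HeLa lamin A-EGFP minigene reporter cells. Compound incubation 48 hrs at 37 °C in Opti-MEM with 2% FBS; DMSO 0.5% final.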
HPGD block – qHTS Assay for Inhibitors of HPGD (15-Hydroxyprostaglandin Dehydrogenase). AID 894, 2007. actives 4.3% (n = 150,000). Potency, µM, for inactives: at the top dose activity change, negative = inhibition, actives largely listed as inhibitors. purified HPGD, NADH fluorescence kinetic, PGE2 substrate. 15-hydroxyprostaglandin dehydrogenase [NAD(+)] (Homo sapiens), P15428; further: potency means the concentration at half of the fitted maximal effect
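NADH formation kinetics: reaction with 30 uM PGE2 and 1 mM NAD+ (final), 20 nM enzyme, Tris-HCl pH 8 with Tween 20, after 15 min compound preincubation at room temperature. Fluorescence change, last versus first of five reads.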
12-hLO inh – qHTS Assay for Inhibitors of 12-hLO (12-human lipoxygenase). AID 1452, 2008. purified 12-hLO, xylenol orange hydroperoxide absorbance. actives 0.12% (n = 150,000). Potency, µM (series often up to 57.1 µM), for the others: at the highest dose activity change, negative = inhibition, actives largely listed as inhibitors. Polyunsaturated fatty acid lipoxygenase ALOX12 (Homo sapiens), P18054; active means well fitted inhibition curve with a large enough effect; inconclusive means small, poorly fitted or top-dose-only effect; further: potency means the concentration at half of the fitted maximal effect; nearly all actives have a fitted effect of over 55% in size
Target sequence (P18054 whole entry, looked up): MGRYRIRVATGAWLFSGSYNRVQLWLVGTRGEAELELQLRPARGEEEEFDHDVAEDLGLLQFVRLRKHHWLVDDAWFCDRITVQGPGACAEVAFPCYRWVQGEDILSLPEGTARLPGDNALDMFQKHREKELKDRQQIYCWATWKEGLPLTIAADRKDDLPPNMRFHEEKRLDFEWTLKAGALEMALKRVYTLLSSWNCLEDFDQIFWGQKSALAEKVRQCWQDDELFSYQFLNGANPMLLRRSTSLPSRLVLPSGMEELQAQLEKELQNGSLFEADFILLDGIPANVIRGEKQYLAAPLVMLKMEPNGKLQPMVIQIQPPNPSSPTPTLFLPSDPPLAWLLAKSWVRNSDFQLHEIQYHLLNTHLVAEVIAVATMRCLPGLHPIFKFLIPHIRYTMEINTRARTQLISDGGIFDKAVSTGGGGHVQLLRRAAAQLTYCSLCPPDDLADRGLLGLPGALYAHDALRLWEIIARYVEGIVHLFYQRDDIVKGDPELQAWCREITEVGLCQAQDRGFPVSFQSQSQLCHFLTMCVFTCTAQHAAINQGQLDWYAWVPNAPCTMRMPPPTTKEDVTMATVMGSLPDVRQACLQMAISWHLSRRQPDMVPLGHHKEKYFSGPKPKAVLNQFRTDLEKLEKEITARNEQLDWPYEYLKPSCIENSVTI
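Hydroperoxide formation by human 12-lipoxygenase from 40 uM arachidonic acid was followed colorimetrically via ferric-xylenol orange complex, using the 573/405 nm absorbance ratio. Enzyme concentration was 150 nM, with 30 min reaction at room temperature.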
ALDH1A1 block – qHTS Assay for Inhibitors of Aldehyde Dehydrogenase 1 (ALDH1A1); Aldehyde dehydrogenase 1A1 (Homo sapiens), P00352; Purified ALDH1A1, NADH fluorescence, propionaldehyde substrate; Potency, µM (doses to about 75.3 µM), without a hit: at the highest dose activity, negative = inhibition, hits mostly inhibitors; actives 7.3% (n = 220,000);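 further: potency means the concentration at half of the fitted maximal effect; plate controls were no enzyme wells and a reference inhibitor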
PNC inhibitor – High Content Assay for Compounds that inhibit the Assembly of the Perinucleolar Compartment; PC3M PTB-GFP, PNC prevalence imaging, 16 h; hits give low values; activity change (PNC), negative = inhibition, % at 10 µM; actives 3.1% (n = 140,000); AID 2417, 2010;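 active means readout at or below -70, meaning at least 70% loss of cells showing the perinucleolar compartment, a nuclear body marking cancer cells; inconclusive means readout between -30 and a set limit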;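 further: plate controls were DMSO wells for no effect and camptothecin positive control wells for full effect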
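Read-out is percentage of cells bearing a perinucleolar compartment, from automated 20x imaging of fixed, Hoechst-stained PC3M PTB-GFP cells. Cells were seeded 4 h, then exposed 16 h to compound (23 nl of library stock) in duplicate plates.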
* marks the source's active call; other numbers are inactive results; ? = inconclusive; · = not tested or not shown; [ ] = remark or other dose. Most compounds without a hit are left out; they make up all but 10% or so of the library. Unless noted, the call rests on the fitted dose curve; in most records, active means well fitted inhibition curve with a large enough effect (not every such curve was filed as active); inconclusive means small, poorly fitted or top-dose-only effect, or another doubt; inactive means no such curve, though single readings can be large or run the other way. Unless noted, on the % scale 0 is the no-effect control and ±100 the full control effect.

SMILES	LMNA splice mod	HPGD block	12-hLO inh	ALDH1A1 block	PNC inhibitor
COc1ccc(Cl)cc1-c1n[nH]c(=S)n1C1CCCCC1	-6%	10µM*	-20%	5%	44
COc1ccccc1/C=C/C=N\N1CCN(Cc2ccccc2Cl)CC1	?	-9%	-9%	20µM*	11
Cc1ccc(CNC(=O)C2CCN(S(=O)(=O)c3c(C)noc3/C=C/c3ccccc3F)CC2)o1	1%[46 µM]	·	·	·	·
Cc1occc1C(=O)NC(C)C12CC3CC(CC(C3)C1)C2 (stereo unspecified)	·	·	·	0%	·
CCCCNC(=O)CSc1nc2n[nH]c(C)c2c(=N)n1-c1ccccc1CC	-4%[46 µM]	·	·	·	·
CN1CCN(C(=O)c2ccc(C3SCC(=O)N3Cc3ccco3)cc2)CC1 (stereo unspecified)	10%	13µM*	3%	?	?
Cc1cccc(OCC(=O)Nc2ccc(N3CCCC3)cc2)c1C	6%	0%	-15%	13µM*	24
CNC(=O)C1CCC(Cn2c(=O)c3sccc3n(Cc3ccc(F)cc3)c2=O)CC1 (stereo unspecified)	15%[46 µM]	·	·	·	·
CCN(CC)c1ccc(/C=N\NC(N)=O)cc1	-18%	?	0%	?	-22
Cc1ccc(C)c(CN2C(=O)C3(c4ccccc42)N(c2ccc(Cl)cc2)C(=O)CS3(=O)=O)c1 (stereo unspecified)	-6%[46 µM]	·	·	·	·
CC(=O)Nc1ccc(S(=O)(=O)N2CCN(CC3CC4C=CC3C4)CC2)cc1 (stereo unspecified)	?	·	·	4.5µM*	·
C=CCn1cc(-c2cccc(Cl)c2)cc(C#N)c1=O	10%	?	0%	?	-27
COc1ccc(C(=O)N(Cc2ccco2)C(C(=O)NC2CCCC2)c2ccc(O)cc2)cc1OC (stereo unspecified)	-25%	-7%	-7%	22µM*	10
c1ccc(OCCSc2nnnn2-c2ccccc2)cc1	3%	-17%	3%	22µM*	9
COc1ccc(NS(=O)(=O)c2cc3[nH]c(=O)c(=O)[nH]c3cc2C)cc1OC	-2%[46 µM]	·	·	·	·
Cc1ccc(NNC(=S)Nc2ccc(C(C)C)cc2)c(C)c1	?	?	?	22µM*	-1
CN1CCc2cc(Cl)c(O)cc2[C@H](c2ccccc2)C1	·	·	-7%	·	·
O=C(CCc1ccccc1)N1CCN(c2ccc([N+](=O)[O-])cc2)CC1	-17%[46 µM]	·	·	2.2µM*	·
C=CCC1(NC(C)c2ccccc2)CCCCC1 (stereo unspecified)	-5%	-7%	-4%	9%	-113*
Cc1ccc(-c2cc(NC(=O)CSc3n[nH]c(N)n3)n(-c3ccccc3)n2)cc1	7%	-11%	2%	-5%	7
O=C1c2ccccc2-c2nc3ccccc3nc21	5%	-20%	-4%	13µM*	?
O=C(N/N=C/c1cccs1)c1cccc(NC(=O)c2ccccc2Cl)c1	-12%	-15%	-5%	16µM*	16
c1ccc2c(c1)oc1c(NCCN3CCOCC3)ncnc12	7%	-5%	2%	20%	?
COc1cccc(CNS(=O)(=O)c2ccc(N3CCCCS3(=O)=O)cc2)c1	1%[46 µM]	·	·	·	·
C=CC1=C[C@@H](O)C2OC2C12OCCCO2 (stereo partly specified)	·	·	·	1%[13.5 µM]	·
SMILES	LMNA splice mod	HPGD block	12-hLO inh	ALDH1A1 block	PNC inhibitor
O=C(c1ccc2c(c1)OCO2)C1CCCN(C(=O)Nc2ccc(F)cc2F)C1 (stereo unspecified)	·	·	·	-3%	·
CCOC(=O)C1=C[C@@]2(CC)CCCN3CCc4c(n1c1ccccc41)C32 (stereo partly specified)	·	-5%	1%	8%	·
O=C1NN(c2ccc(F)cc2)C(=O)/C1=C/c1cccs1	?	·	·	25µM*	·
CCCOc1ccc(C(=O)NC(C)C(=O)O)cc1 (stereo unspecified)	4%	-9%	-10%	9%	-106*
O=C(CSc1nc2ccccc2o1)Nc1nc(-c2ccccc2)cs1	-8%	-6%	1%	-3%	61
O=C1c2ccccc2C(=O)N1Cc1nn2c(-c3ccc(Cl)cc3)nnc2s1	2%	-8%	-3%	14µM*	?
COc1ccccc1N1CCN(C(=O)Cn2c(=O)nc(-c3ccccc3)c3ccccc32)CC1	-2%[46 µM]	·	·	·	·
Cc1ccc(N=N/C(=C\O)C(=O)c2ccncc2)cc1	?	-21%	-19%	4µM*	62
Cc1ccccc1CSCCC(=O)NCCc1ccccc1	?	·	·	-12%	·
Cc1cccc(OC(C)C(=O)Nc2ncn[nH]2)c1 (stereo unspecified)	13%[46 µM]	·	·	·	·
COc1cccc(Cn2c(=O)c(C)nc3cnc(N4CCOCC4)nc32)c1	·	-17%	0%	?	·
CCOCCc1nn2c(=O)cc(COC(=O)c3ccccc3NC(=O)c3ccccc3F)nc2s1	-10%[46 µM]	·	·	·	·
CCOC(=O)Cn1c(=O)n(C2CCCC2)c(=O)c2ccccc21	5%	-11%	2%	?	25
Cc1ccc2c(c1)N(C(=O)N1CCC(C(=O)NCc3cccs3)CC1)CC(C)O2 (stereo unspecified)	-5%[46 µM]	·	·	·	·
Cc1ccccc1-c1cncnc1NCc1cccs1	-2%	·	·	?	·
Cc1ccc(NC(=O)CCS(=O)(=O)c2cccc3nonc23)cc1	2%[9.22 µM]	·	·	?	·
O=C(O)c1ccc(CO)o1	·	-4%	2%	13%	·
CCCC1C2CN(C(C)C)CC=C2C(C#N)=C(N)C1(C#N)C#N (stereo unspecified)	-10%	?	-17%	?	-92*
CCCN(CCC)C(=O)CSc1nc2n[nH]c(C)c2c(=N)n1-c1ccc(OCC)cc1	?	·	-13%	3.2µM*	?
COCCNC(=O)CSc1nnc(-c2ccccc2)c(-c2ccccc2)n1	-6%[46 µM]	·	·	22µM*	·
